Results on 8 compounds are retold here after PubChem BioAssay (Tox21).

Structures are written as SMILES. Inconclusive results are not listed. The source holds several records for some structures; these can differ, active in one and inactive in another. Active and inactive are the calls of the source. Unless noted, calls come from the whole dose curve; as a rule, active = well fitted curve in the direction sought with a large enough effect in the repeat runs; inconclusive = weak or mixed curves; inactive = no such curve, though single readings can be large; an effect the other way counts as inactive or inconclusive.

Test [1] in a line: qHTS assay to identify small molecule that activate the aryl hydrocarbon receptor (AhR) signaling pathway - cell viability counter screen (AID 743086).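 Note: HepG2 liver cells carrying the AhR DRE luciferase reporter; series mostly up to about 70 µM; nearly all actives have a fitted effect of over 45% in size.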 In outline: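 HepG2-AhR-luc (HG2L7.5c1) cells, 4000/well, were preincubated 5 h at 37C, exposed to compound in qHTS format for 24 hr at 37C, then given CellTiter-Fluor for 30 min; viability was read as fluorescence in the reporter wells.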

The target of test [2] is Peroxisome proliferator-activated receptor gamma (Homo sapiens) (UniProt P37231). The test can be described thus: qHTS assay to identify small molecule agonists of the peroxisome proliferator-activated receptor gamma (PPARg) signaling pathway (AID 743094; active = well fitted activation curve with a large enough effect in the signal ratio in the repeat runs, not every such curve was filed as active; the % refers to the signal ratio). The procedure, abridged: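 Following 5 h plating at 37C, PPARg-bla HEK293H cells receive compound or DMSO for 17 h; fluorescence intensity is recorded after LiveBLAzer B/G loading for 1 h at room temperature.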
A general note: qHTS replaces the single test concentration by a dilution series.

The target is the same in test [3]. The test can be described thus: qHTS assay to identify small molecule antagonists of the peroxisome proliferator-activated receptor gamma (PPARg) signaling pathway (AID 743191; calls by dose curve; note: series mostly up to about 63 µM; nearly all actives have a fitted effect of over 30% in size). The procedure, abridged: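 GeneBLAzer PPARg UAS-bla HEK293H cells carrying a UAS-driven beta-lactamase reporter were plated at 3000 cells/well, preincubated 5 h at 37C, then given compound for 17 h at 37C; LiveBLAzer B/G FRET substrate was read after 1 h at room temperature.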

Test [4] in a line: qHTS assay to identify small molecule antagonists of the peroxisome proliferator-activated receptor gamma (PPARg) signaling pathway - cell viability counter screen (AID 743194). Note: nearly all actives have a fitted effect of over 55% in size. In outline: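 PPARg-UAS-bla HEK293H cells were plated, rested 5 h at 37 C, then treated with compounds plus rosiglitazone (50 nM final) for 17 h at 37 C; viability was then read by CellTiter-Glo luminescence after 30 min at room temperature.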

The nature of test [5]: qHTS assay for small molecule agonists of the antioxidant response element (ARE) signaling pathway (AID 743202; active = well fitted activation curve with a large enough effect in the signal ratio in the repeat runs, not every such curve was filed as active; the % refers to the signal ratio). The procedure, abridged:
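Read-out: LiveBLAzer B/G FRET substrate fluorescence after 2 h at room temperature, following 16 h compound treatment at 37 C of HepG2 cells carrying an ARE-driven beta-lactamase reporter.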

A short description of test [6]: qHTS assay for small molecule agonists of the antioxidant response element (ARE) signaling pathway - cell viability counter screen (AID 743203; calls by dose curve; note: nearly all actives have a fitted effect of over 55% in size). The procedure, abridged:
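Compounds in DMSO were pinned onto ARE-bla HepG2 cells plated 5 hrs earlier at 2,000 cells/well. Sixteen hours later at 37C/5% CO2, CellTiter-Glo was added and luminescence measured after 30 min at room temperature.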

Test [7] is described as follows: qHTS assay for small molecule activators of the heat shock response signaling pathway - cell viability counter screen (AID 743209). Note: nearly all actives have a fitted effect of over 50% in size. In outline:
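Counter screen for cytotoxicity in HeLa HSE-bla reporter cells. Treatment was 5 h at 37 C; viability was detected by luminescent ATP assay (CellTiter-Glo) in the same wells as the beta-lactamase read.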

Test [8] can be described thus: qHTS assay for small molecule activators of the heat shock response signaling pathway (AID 743210; active = well fitted activation curve with a large enough effect in the signal ratio in the repeat runs, with a control signal flat, not every such curve was filed as active; the % refers to the signal ratio; note: series mostly up to about 63 µM). In outline: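 HSE-bla HeLa cells (beta-lactamase reporter under heat shock response elements) were exposed to compounds for 5 h at 37 C, then loaded with LiveBLAzer B/G FRET substrate for 2.5 h at room temperature before fluorescence reading.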
The nature of test [9]: qHTS assay to identify small molecule agonists of the peroxisome proliferator-activated receptor delta (PPARd) signaling pathway - cell viability counter screen (AID 743211). Note: nearly all actives have a fitted effect of over 55% in size. In outline:
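In the same wells used for beta-lactamase reporter measurement, cytotoxicity is scored by CellTiter-Glo. HEK293H PPARd-bla cells receive compound for 17 h at 37C following a 5 h settling period.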

For test [10], the target named is Peroxisome proliferator-activated receptor delta (Homo sapiens) (UniProt Q03181). The test can be described thus: qHTS assay to identify small molecule agonists of the peroxisome proliferator-activated receptor delta (PPARd) signaling pathway (AID 743212; calls by dose curve). In outline: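 GeneBLAzer PPARd UAS-bla HEK293H cells (beta-lactamase reporter under UAS control), plated and rested 5 h at 37 C, then exposed to compounds in DMSO at 37 C; LiveBLAzer B/G FRET substrate added, 2 h room temperature, fluorescence read.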

Test [11] in a line: qHTS assay to identify small molecule antagonists of the peroxisome proliferator-activated receptor delta (PPARd) signaling pathway - cell viability counter screen (AID 743213). Note: nearly all actives have a fitted effect of over 50% in size. Note: potency is the fitted concentration of half-maximal effect. In outline: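 HEK293H cells with the PPARd UAS-bla reporter, co-treated 17 h at 37 C with compounds and L165041 (300 nM final), were lysed with CellTiter-Glo. Luminescence indicated viable cell content.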

In test [12] the target is Peroxisome proliferator-activated receptor delta (Homo sapiens) (UniProt Q03181). The test can be described thus: qHTS assay to identify small molecule antagonists of the peroxisome proliferator-activated receptor delta (PPARd) signaling pathway (AID 743215; active = well fitted inhibition curve with a large enough effect in the signal ratio in the repeat runs, not every such curve was filed as active; the % refers to the signal ratio;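 note: cells stimulated with agonist L165041 at 300 nM final during compound exposure; series mostly up to about 62 µM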). The procedure, abridged: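 With L165041 present at 300 nM final, compounds were incubated 17 h at 37 C on PPARd UAS-bla HEK293H cells. A FRET-based beta-lactamase substrate was then applied for 2 h at room temperature and fluorescence intensity recorded.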

The nature of test [13]: qHTS assay to identify small molecule antagonists of the farnesoid-X-receptor (FXR) signaling pathway - cell viability counter screen (AID 743221; active = well fitted cell-killing curve with a large enough effect in the repeat runs, not every such curve was filed as active; note: nearly all actives have a fitted effect of over 50% in size). In outline:
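Here viability was scored by luminescence after CellTiter-Glo addition to wells already read for beta-lactamase. Prior treatment: compound plus CDCA (50 uM final), 16 h, 37 C, HEK 293T FXR-bla cells.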

Test [14] can be described thus: qHTS assay to identify small molecule agonists of the vitamin D receptor (VDR) signaling pathway - cell viability counter screen (AID 743224). Note: nearly all actives have a fitted effect of over 50% in size. Note: potency is the fitted concentration of half-maximal effect. In outline:
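Here cell health was gauged by luminescent ATP detection (CellTiter-Glo, 30 min RT) in VDR-bla cells that had been incubated with test compounds for 16 h at 37C and 5% CO2.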

Test [15] has as its target Bile acid receptor (Homo sapiens) (UniProt Q96RI1). The test can be described thus: qHTS assay to identify small molecule antagonists of the farnesoid-X-receptor (FXR) signaling pathway (AID 743217; active = well fitted inhibition curve with a large enough effect in the signal ratio in the repeat runs, not every such curve was filed as active; the % refers to the signal ratio). The procedure, abridged:
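In this cell-based antagonist screen, inhibition of CDCA-driven (50 uM final) UAS-beta-lactamase expression in HEK 293T cells was measured by FRET fluorescence following 16 h compound exposure at 37 °C.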

Test [16] is described as follows: qHTS assay to identify small molecule agonists of the farnesoid-X-receptor (FXR) signaling pathway - cell viability counter screen (AID 743218). Note: nearly all actives have a fitted effect of over 45% in size. The procedure, abridged: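 After 16 h at 37 C with test compounds, FXR-bla HEK 293T cells were given LiveBLAzer B/G substrate for 2 h at RT and then CellTiter-Glo; luminescence was taken after 30 min.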
Test [17] deals with Bile acid receptor (Homo sapiens) (UniProt Q96RI1). The test can be described thus: qHTS assay to identify small molecule agonists of the farnesoid-X-receptor (FXR) signaling pathway (AID 743220; active = well fitted activation curve with a large enough effect in the signal ratio in the repeat runs, not every such curve was filed as active; the % refers to the signal ratio). The procedure, abridged:
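Beta-lactamase reporter under UAS control in GeneBLAzer FXR HEK 293T cells (5000/well) measured with LiveBLAzer FRET substrate after 2 h at room temperature. Compound exposure lasted 16 h at 37C.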

Test [18] concerns the target Vitamin D3 receptor (Homo sapiens) (UniProt P11473). The test can be described thus: qHTS assay to identify small molecule agonists of the vitamin D receptor (VDR) signaling pathway (AID 743222; calls by dose curve). In outline:
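VDR-bla cells were seeded, left 4 h, treated with compounds in DMSO for 16 h, incubated 2 h at RT with B/G FRET substrate, and read for fluorescence.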

In test [19] the target is Aryl hydrocarbon receptor (Homo sapiens) (UniProt P35869). The test can be described thus: qHTS assay to identify small molecule that activate the aryl hydrocarbon receptor (AhR) signaling pathway (AID 743085).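 Note: HG2L7.5c1 human HepG2 liver cells with stably integrated DRE-driven firefly reporter; series mostly up to about 70 µM; nearly all actives have a fitted effect of over 15% in size.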 The procedure, abridged:
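Stably transfected human liver carcinoma cells (HG2L7.5c1; 20 DRE-firefly luciferase) were incubated 5 h, dosed, and kept 24 h at 37C. Agonism was scored from increased luciferase luminescence.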

In test [20] the target is Vitamin D3 receptor (Homo sapiens) (UniProt P11473). The test can be described thus: qHTS assay to identify small molecule antagonists of the vitamin D receptor (VDR) signaling pathway (AID 743223; active = well fitted inhibition curve with a large enough effect in the signal ratio in the repeat runs, not every such curve was filed as active; the % refers to the signal ratio). In outline: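 Inhibition of agonist-driven VDR signalling is scored in VDR-bla cells: 3 nM final 1alpha,25-dihydroxyvitamin D3 plus compound, 16 h at 37C, then beta-lactamase detection by FRET substrate fluorescence after 2 h.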
Vitamin D3 receptor (Homo sapiens), sequence (P11473 whole entry, looked up): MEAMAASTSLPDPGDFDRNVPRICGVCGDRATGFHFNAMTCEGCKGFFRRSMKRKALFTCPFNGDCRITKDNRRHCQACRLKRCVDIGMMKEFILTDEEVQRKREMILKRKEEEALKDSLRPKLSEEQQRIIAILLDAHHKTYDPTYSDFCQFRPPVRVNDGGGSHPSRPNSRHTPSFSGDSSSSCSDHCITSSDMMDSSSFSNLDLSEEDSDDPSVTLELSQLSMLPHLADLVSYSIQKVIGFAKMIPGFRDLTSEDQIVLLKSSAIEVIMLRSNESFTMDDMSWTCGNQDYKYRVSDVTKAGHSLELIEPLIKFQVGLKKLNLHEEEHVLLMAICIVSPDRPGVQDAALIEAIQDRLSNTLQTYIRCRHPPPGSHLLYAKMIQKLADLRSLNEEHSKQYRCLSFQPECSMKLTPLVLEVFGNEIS

Peroxisome proliferator-activated receptor delta (Homo sapiens), sequence (Q03181 whole entry, looked up): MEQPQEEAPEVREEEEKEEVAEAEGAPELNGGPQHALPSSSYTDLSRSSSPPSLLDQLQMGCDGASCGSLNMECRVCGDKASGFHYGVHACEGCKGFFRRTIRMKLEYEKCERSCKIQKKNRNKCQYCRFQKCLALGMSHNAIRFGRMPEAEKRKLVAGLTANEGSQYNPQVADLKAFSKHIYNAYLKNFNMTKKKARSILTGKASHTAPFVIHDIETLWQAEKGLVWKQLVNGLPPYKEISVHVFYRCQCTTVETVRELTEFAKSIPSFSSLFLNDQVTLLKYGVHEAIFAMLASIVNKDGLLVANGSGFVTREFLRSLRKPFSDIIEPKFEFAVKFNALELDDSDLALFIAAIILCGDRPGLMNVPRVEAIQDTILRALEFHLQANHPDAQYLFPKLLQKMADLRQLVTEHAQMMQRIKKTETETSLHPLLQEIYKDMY
Aryl hydrocarbon receptor (Homo sapiens), sequence (P35869 whole entry, looked up): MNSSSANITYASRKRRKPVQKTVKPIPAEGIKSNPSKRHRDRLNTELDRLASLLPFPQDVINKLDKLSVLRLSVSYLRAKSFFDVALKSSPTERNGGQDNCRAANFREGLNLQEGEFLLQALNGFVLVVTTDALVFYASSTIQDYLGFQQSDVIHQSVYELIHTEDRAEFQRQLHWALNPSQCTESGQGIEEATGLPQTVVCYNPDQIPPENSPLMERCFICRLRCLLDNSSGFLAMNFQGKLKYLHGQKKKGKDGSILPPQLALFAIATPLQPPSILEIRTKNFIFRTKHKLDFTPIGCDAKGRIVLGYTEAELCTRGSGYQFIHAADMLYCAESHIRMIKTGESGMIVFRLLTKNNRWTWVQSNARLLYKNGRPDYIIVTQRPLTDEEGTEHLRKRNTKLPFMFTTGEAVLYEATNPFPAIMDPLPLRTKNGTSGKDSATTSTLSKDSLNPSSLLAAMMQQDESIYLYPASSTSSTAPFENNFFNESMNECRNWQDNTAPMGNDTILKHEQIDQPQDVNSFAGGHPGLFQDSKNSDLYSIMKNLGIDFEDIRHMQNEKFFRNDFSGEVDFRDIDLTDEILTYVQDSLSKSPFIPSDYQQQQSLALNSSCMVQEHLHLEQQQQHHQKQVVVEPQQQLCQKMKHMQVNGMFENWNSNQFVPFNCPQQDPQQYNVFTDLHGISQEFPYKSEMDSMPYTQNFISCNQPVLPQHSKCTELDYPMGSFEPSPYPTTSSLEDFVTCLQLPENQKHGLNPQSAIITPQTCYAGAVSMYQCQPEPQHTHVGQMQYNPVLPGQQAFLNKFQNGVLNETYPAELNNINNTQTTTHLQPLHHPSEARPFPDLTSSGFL
Bile acid receptor (Homo sapiens), sequence (Q96RI1 whole entry, looked up): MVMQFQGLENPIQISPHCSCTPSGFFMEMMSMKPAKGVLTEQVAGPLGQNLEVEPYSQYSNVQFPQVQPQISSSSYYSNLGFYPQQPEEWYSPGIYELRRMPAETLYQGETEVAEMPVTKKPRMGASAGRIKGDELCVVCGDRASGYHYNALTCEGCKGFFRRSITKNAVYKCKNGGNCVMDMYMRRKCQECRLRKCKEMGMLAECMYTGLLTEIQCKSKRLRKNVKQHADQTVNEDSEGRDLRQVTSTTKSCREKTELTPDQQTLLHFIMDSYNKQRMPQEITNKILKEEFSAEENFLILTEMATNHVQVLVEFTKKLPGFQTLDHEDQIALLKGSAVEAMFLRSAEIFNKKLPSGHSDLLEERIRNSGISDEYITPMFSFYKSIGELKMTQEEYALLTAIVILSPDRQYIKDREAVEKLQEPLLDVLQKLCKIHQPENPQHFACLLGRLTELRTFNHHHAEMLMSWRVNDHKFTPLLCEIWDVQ
Peroxisome proliferator-activated receptor gamma (Homo sapiens), sequence (P37231 whole entry, looked up): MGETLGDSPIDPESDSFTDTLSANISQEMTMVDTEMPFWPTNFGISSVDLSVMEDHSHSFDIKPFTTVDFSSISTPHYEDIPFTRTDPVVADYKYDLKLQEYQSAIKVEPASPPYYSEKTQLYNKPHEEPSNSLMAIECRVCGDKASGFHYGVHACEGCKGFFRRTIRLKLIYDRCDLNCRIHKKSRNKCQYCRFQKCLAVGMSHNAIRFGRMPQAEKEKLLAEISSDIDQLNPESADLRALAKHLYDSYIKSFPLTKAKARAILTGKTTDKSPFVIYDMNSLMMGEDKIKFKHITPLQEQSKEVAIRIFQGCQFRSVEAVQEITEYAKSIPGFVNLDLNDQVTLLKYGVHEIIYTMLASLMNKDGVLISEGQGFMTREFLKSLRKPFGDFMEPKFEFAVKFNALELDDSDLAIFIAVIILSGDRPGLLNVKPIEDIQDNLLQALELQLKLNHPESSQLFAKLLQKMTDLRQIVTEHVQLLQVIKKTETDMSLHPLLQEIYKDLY

Consider `Cc1[nH]c(=O)c(C#N)cc1-c1ccncc1`, for which the Potency result in [1], in [2], in [3], in test [4], in [5] and in test [6] was “inactive” each time. Moreover, the Potency result in test [7], in [8], in test [9], in [11], in test [12] and in test [13] was “inactive” in each case. For the same compound, the Potency result in [14] was “inactive”. The compound was classed as inactive in test [10].

`C[Si](C)(C)O[Si](C)(C)C`: the Potency entry in [1], in test [2], in test [3], in test [4], in [6] and in test [7] was “inactive” each time. Moreover, the Potency result in test [8], in [9], in test [11], in [12], in test [15] and in test [16] was “inactive” in each case. Moreover, the Potency entry in [13] and in test [14] was “inactive” each time. Also, the outcome in test [10], in test [17] and in test [18] was inactive.

Consider `c1ccc2c(c1)c1cccc3ccc4cccc2c4c31`, for which the Potency result in test [19], in test [1], in test [4], in [6], in test [7] and in [8] was “inactive” each time. Besides, the Potency entry in test [9], in test [11], in [12], in test [15], in [16] and in test [13] was “inactive” throughout. For the same compound, the Potency result in [14] was “inactive”. Also, the result in test [10], in [17] and in test [18] was inactive.

As to `CCCCOCCOCCO`, the Potency entry in test [1], in [2], in test [3], in [4], in [5] and in test [6] was “inactive” in each case. The Potency result in test [7], in test [8], in [9], in test [11], in test [16] and in test [13] was “inactive” in each case. In addition, the Potency entry in test [14] is “inactive”.

Take `CC(C(=O)O)c1cccc(C(=O)c2ccccc2)c1` (stereo not drawn): the Potency entry in [1], in test [2], in test [3], in [4], in [5] and in [6] was “inactive” in each case. The Potency entry in test [7], in test [8], in [9], in test [11], in test [12] and in [16] was “inactive” throughout. In addition, the Potency result in [13] and in test [14] was “inactive” throughout. The call in [10] was inactive.

Regarding `OC(CCl)CCl`, the Potency entry in [1], in [2], in test [3], in test [4], in [5] and in [6] was “inactive” each time. Also, the Potency entry in test [7], in [8], in [9], in test [11], in test [12] and in [16] was “inactive” each time. In addition, the Potency result in test [13] and in [14] was “inactive” throughout. In addition, the result in test [10], in test [18] and in test [20] was inactive.

On to `C[C@]12CCC(=O)C=C1CC[C@@H]1[C@@H]2C(=O)C[C@@]2(C)[C@H]1CC[C@]2(O)C(=O)CO`, for which the Potency entry in test [19], in [1], in test [4], in test [6], in [7] and in [8] was “inactive” in each case. Also, the Potency entry in [9], in test [16] and in test [13] was “inactive” each time. Further, in [10], the call was inactive. Besides, the Potency is 49 µM (active) and inactive in test [11]; 24.5 µM (active) and inactive in [14].

Turning to `O=C(/C=C/c1ccccc1)OCc1ccccc1`, the Potency entry in test [19], in test [1], in test [2], in test [4], in test [6] and in [7] was “inactive” each time. For the same compound, the Potency entry in test [8], in test [9], in test [11], in [12], in test [16] and in [13] was “inactive” each time. Also, the Potency result in test [14] was “inactive”. The outcome in test [10] was inactive.
